phage Ecoli inh: E. coli growth loss with phage present. growth absorbance. inhibition, % at 11.9 µM. 360,000 compounds, 0.26% hits; in the data active = inhibition above about 11%
AddAB inh: less growth of phage-infected E. coli with AddAB | inhibition, % at 11.9 µM | E. coli expressing H. pylori AddAB, absorbance growth | AID 435030 | 330,000 compounds, 0.29% hits; in the data active = inhibition above about 12%;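 also: 0% = vehicle wells of infected cells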
E coli growth-1: inhibitors of Escherichia coli growth; OD600, 23 h; stronger effect = lower value; OD600 absorbance (no concentration beside the values); 330,000 compounds, 0.21% hits; AID 1053175;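 active = OD600 absorbance below the run mean of sample wells minus 3.6 SD, in any replicate, cut at about 0.56 in these data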
E coli growth-2: counter-screen for AddAB inhibitors: E. coli growth inhibition | inhibition, % at 11.9 µM | AID 449728 | 330,000 compounds, 0.27% hits | E. coli V3065 growth, OD600 absorbance, 18 h;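 active = inhibition above the campaign's mean inhibition across all tested compounds plus 3 SD, cut at about 9.9% in these data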;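 also: uninfected addAB+ strain grown without phage in ampicillin broth; 0% = DMSO wells and 100% = ciprofloxacin 0.95 µg/ml wells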
Tat export inh: inhibitors of E. coli Tat protein transport. E. coli MC4100 TorA-mCherry Tat export, fluorescence. inhibition, % at 10 µM. 340,000 compounds, 0.036% hits. AID 488895;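 active = mean replicate inhibition at least 50% and at least half of replicates individually reaching 50%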;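 also: exported cargo escapes ClpAP degradation while cytoplasmic cargo is degraded and loses fluorescence; 0% = median of neutral control wells and 100% = median of NaSCN control wells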
AddAB confirm: growth loss of T4-infected E. coli expressing H. pylori AddAB, confirmed | shares compounds with AddAB inh | E. coli V3065 expressing H. pylori AddAB, T4 phage, OD; T4 phage with gene 2 nonsense mutations | inhibition, % at 11.9 µM | 880 compounds, 64% hits;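 active = mean inhibition above a set limit taken from the earlier primary screen, cut at about 13% in these data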;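 also: higher means less bacterial growth since AddAB block lets phage replicate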
RecBCD counter: counter-screen: growth loss of RecBCD+ E. coli with mutant T4 phage | 880 compounds, 73% hits | inhibition, % at 11.9 µM | shares compounds with AddAB inh | AID 488955 | E. coli V66 + mutant T4 phage, OD growth;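 active = mean inhibition above the mean of solvent-only control wells plus 3 SD, cut at about 4% in these data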;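 also: optical density read after an 18 h incubation at 37 °C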
Bact viability: reduces bacterial viability, AddAB inhibitor counter-screen; shares compounds with AddAB inh; 880 compounds, 35% hits; AID 488956; inhibition, % at 11.9 µM; absorbance (AddAB counterscreen); in the data active = inhibition above about 25%
RecBCD conf: confirmation: growth loss of phage-infected RecBCD+ E. coli (RecBCD inhibitor screen). shares compounds with phage Ecoli inh. E. coli V66 + T4 2- phage, growth OD. inhibition, % at 11.9 µM. 890 compounds, 45% hits;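 active = mean inhibition over triplicates exceeding the hit threshold derived in the original primary screen, cut at about 11% in these data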
Ecoli viability: counter-screen for RecBCD inhibitors: inhibitors of bacterial viability. shares compounds with phage Ecoli inh. E. coli viability, absorbance (OD) growth. inhibition, % at 11.9 µM. 890 compounds, 29% hits; in the data active = inhibition above about 20%;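 also: E. coli strain V66 grown with compound alone and no phage infection; 0% = bacteria with DMSO vehicle only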
AddAB phage OD: growth loss of phage-infected AddAB E. coli, RecBCD counter-screen; 890 compounds, 45% hits; shares compounds with phage Ecoli inh; inhibition, % at 11.9 µM; E. coli expressing H. pylori AddAB + T4 phage, OD growth; gene 2 mutant T4, recBCD-deleted host; AID 651984;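 active = mean inhibition above the solvent-only control wells' mean plus 3 SD, cut at about 22% in these data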;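 also: higher means less bacterial growth from phage killing when AddAB is blocked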
Starred values were filed as active, the others as inactive. Most compounds without a hit are left out; they make up all but 0.5% or so of the library.

Results for COCCN=c1scc(-c2ccco2)n1/N=C/c1ccc(O)c(O)c1O ?
phage Ecoli inh: 8.6; AddAB inh: 8.6; E coli growth-2: 4.6; Tat export inh: 11.5

What do the screens show for `O=S(=O)(NCc1ccccc1)C1CC2C=CC1C2` (stereo not drawn)?
E coli growth-1: 0.67

Results for O=c1[nH]cnc2c1ncn2C1OC(CO)C(O)C1O (stereo not drawn) ?
phage Ecoli inh: 3.0; E coli growth-1: 0.674; Tat export inh: 0.5

Results for CCN1C(=O)C2C(c3ccc(-c4cccc(Cl)c4)cc3)N[C@@](Cc3ccccc3)(C(=O)OC)C2C1=O (stereo partly drawn) ?
E coli growth-1: 0.744

How did O=C(NC(=S)NNC(=O)c1cc2ccccc2cc1O)c1ccco1 do in these assays?
phage Ecoli inh: 19.9*; AddAB inh: 15.4*; E coli growth-2: 16.6*; Tat export inh: -17.0; AddAB confirm: 15.4*; RecBCD counter: 24.2*; Bact viability: 18.1; RecBCD conf: 13.7*; Ecoli viability: 17.4; AddAB phage OD: 20.3

Results for C=C(C)C(=O)N1CC2(CC(c3cccc(NC(=O)C=CC)c3)=NO2)CC1C(N)=O (stereo not drawn) ?
E coli growth-1: 0.705

How did O=C(NN=Cc1cccc(OC(=O)c2cccc(Br)c2)c1)c1ccncc1 do in these assays?
E coli growth-1: 0.671

Results for C=CCNC(=O)c1cn(CC)c2cc(N3CCN(C(=O)c4ccco4)CC3)c(F)cc2c1=O ?
phage Ecoli inh: 25.2*; AddAB inh: 98.6*; E coli growth-1: 0.0565*; E coli growth-2: 98.6*; Tat export inh: 13.7; AddAB confirm: 99.4*; RecBCD counter: 18.9*; Bact viability: 100.7*; RecBCD conf: 12.2*; Ecoli viability: 14.9; AddAB phage OD: 99.7*

What do the screens show for `[N-]=[N+]=CC(=O)c1ccnc(C(=O)C=[N+]=[N-])c1`?
phage Ecoli inh: 18.4*; AddAB inh: 30.9*; E coli growth-1: 0.556*; E coli growth-2: 37.7*; Tat export inh: 5.6; AddAB confirm: 56.7*; RecBCD counter: 22.3*; Bact viability: 42.6*; RecBCD conf: 20.0*; Ecoli viability: 21.3*; AddAB phage OD: 48.9*

What do the screens show for `CCN1C(=O)C(=CN2CCN(c3ccccc3)CC2)SC1=S`?
E coli growth-1: 0.748

How did COc1ccc(OCc2cc(C(=O)N(C)C3CCOC3)no2)c(Cl)c1 (stereo not drawn) do in these assays?
phage Ecoli inh: 1.9; AddAB inh: 2.1; E coli growth-1: 0.653; E coli growth-2: -0.1; Tat export inh: -8.4

What do the screens show for `CCOC(=O)C1C2COc3ccccc3C2N2C(=O)C(C)NC(=O)[C@@]12C` (stereo partly drawn)?
E coli growth-1: 0.697

Results for CCOC(=O)c1cn(CC)c2cc(N3CCN(C)CC3)c(F)cc2c1=O ?
phage Ecoli inh: 26.5*; AddAB inh: 98.9*; E coli growth-1: 0.0675*; E coli growth-2: 97.2*; Tat export inh: 1.7; AddAB confirm: 102.0*; RecBCD counter: 19.5*; Bact viability: 100.4*; RecBCD conf: 11.3*; Ecoli viability: 12.5; AddAB phage OD: 88.5*

How did CCCC(=O)NC(c1ccc(Cl)cc1Cl)c1ccc2cccnc2c1O (stereo not drawn) do in these assays?
phage Ecoli inh: 23.6*; AddAB inh: 20.0*; E coli growth-2: 27.4*; Tat export inh: -1.4; AddAB confirm: 20.3*; RecBCD counter: 20.3*; Bact viability: 18.7; RecBCD conf: 15.7*; Ecoli viability: 18.7; AddAB phage OD: 25.3*

What do the screens show for `O=C(Nc1ccc([N+](=O)[O-])cc1Cl)c1cccc([N+](=O)[O-])c1`?
phage Ecoli inh: -0.3

Results for CCn1cc(C(=O)O)c(=O)c2cc(F)c(N3CCN(C(=S)NC(=O)c4ccccc4F)CC3)cc21 ?
phage Ecoli inh: 15.6*; AddAB inh: 98.3*; E coli growth-1: 0.073*; E coli growth-2: 98.9*; Tat export inh: 0.5; AddAB confirm: 100.9*; RecBCD counter: 99.3*; Bact viability: 103.3*; RecBCD conf: 100.9*; Ecoli viability: 101.4*; AddAB phage OD: 100.8*

What do the screens show for `O=C(O)c1cn(-c2ccc(F)cc2)c2cc(Cl)c(F)cc2c1=O`?
phage Ecoli inh: 13.6*; AddAB inh: 52.6*; E coli growth-1: 0.0655*; E coli growth-2: 55.3*; Tat export inh: -5.3; AddAB confirm: 102.1*; RecBCD counter: 98.9*; Bact viability: 101.5*; RecBCD conf: 98.0*; Ecoli viability: 100.0*; AddAB phage OD: 99.2*

Results for COc1cccc(/C=C2/SC(=S)N(CC(=O)NNC(=O)c3ccccc3O)C2=O)c1 ?
phage Ecoli inh: 13.8*; AddAB inh: 13.2*; E coli growth-1: 0.647; E coli growth-2: 7.3; Tat export inh: 8.8; AddAB confirm: 16.6*; RecBCD counter: 14.0*; Bact viability: 16.2; RecBCD conf: 11.2*; Ecoli viability: 14.8; AddAB phage OD: 16.5

Results for CC(=O)c1ccc(NC(=S)NC(NC(=O)c2ccco2)C(Cl)(Cl)Cl)cc1 (stereo not drawn) ?
phage Ecoli inh: 17.5*; AddAB inh: 20.9*; E coli growth-1: 0.641; E coli growth-2: 18.7*; Tat export inh: -11.8; AddAB confirm: 16.2*; RecBCD counter: 15.0*; Bact viability: 13.9; RecBCD conf: 8.2; Ecoli viability: 12.7; AddAB phage OD: 10.5

How did CC(=NO)c1cc(Cl)cc(Cl)c1O do in these assays?
E coli growth-1: 0.595
